Measured values: PubChem BioAssay AID1628 (Sanford-Burnham Center for Chemical Genomics, 2009)
Hit rate of the full screen: of about 190,000 compounds, about 930 (0.49%) were called active.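 The calls were made as follows: active = z-score of insulin promoter reporter brightness in nuclei below -3 at 5 µM, with at least 500 cells counted; inconclusive = wells with under 500 cells, flagged as toxic or sparse; inactive = the rest.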 The list shows a part of the results. Results with a measured potency or affinity are listed apart.

Test: insulin promoter down-regulators in MIN6 cells, imaging, high-content screening, mouse beta cells (AID 1628)
Settings: MIN6 insulin promoter GFP reporter, at 5 µM, active compounds read low

Row | SMILES | z-score
1 | Nc1c(C(=O)c2ccc(Cl)cc2)sc2nsc(SCCN3CCOCC3)c12 | 4.91 (inactive)
2 | CSc1ccc(NC(=O)Nc2cccn(Cc3ccccc3)c2=O)cc1 | -5.72 (active)
3 | COc1ccccc1NC(=O)C1=C(C)NC(SCC(=O)c2ccc(C)cc2)=C(C#N)C1c1ccco1 (configuration not stated) | 3.29 (inactive)
4 | CSC1=NC(C)(C)CC2(C)Nc3ccccc3N12 (configuration not stated) | -3.03 (active)
5 | Nc1cc(S(=O)(=O)Nc2ccccc2Cl)ccc1N1CCOCC1 | 2.18 (inactive)
6 | CCC(=O)Nc1ccc2c(c1)ncn2-c1ccccc1 | 4.96 (inactive)
7 | Cc1ccccc1OCc1n(CC(=O)OC2CC(C)CCC2C(C)C)c2ccccc2[n+]1C (configuration not stated) | -5.14 (active)
8 | Cn1c(=O)c(Nc2ccc(Cl)cc2)c2c3c(cccc31)C(=O)c1ccccc1-2 | 15.1 (inactive)
9 | CC1CCN(C(=O)c2cc3nc(C4CC4)cc(C(F)(F)F)n3n2)CC1 | -0.53 (inactive)
10 | CC(=O)NCCN=C(C)c1sc2ccccc2c1O | -3.06 (active)
11 | NC1=NC[C@@H](Cc2ccc(O)cc2)N1CCCCC1CCCCC1 | -1.05 (inactive)
12 | O=c1[nH]c2ccccc2c(O)c1O | -0.06 (inactive)
13 | COc1ccc(Cc2nc(-c3ccc(NC(=O)c4cccnc4)cc3)no2)cc1 | -4.08 (active)
14 | Oc1ccc(/C=N/Nc2ccnc3cc(Cl)ccc23)c(O)c1 | 5.11 (inactive)
15 | COCCNC(=S)N/N=C/c1ccc(-c2ccc([N+](=O)[O-])cc2)o1 | 5.22 (inactive)
16 | Cc1cccc(N2CCN(C(c3ccccc3)c3nnnn3CC3CCCO3)CC2)c1C (configuration not stated) | -3.05 (active)
17 | CC(=O)C(=Cc1cn(-c2ccccc2)nc1-c1ccccc1)C(C)=O | 3.2 (inactive)
18 | CCC(C)(C)n1nnnc1CN(Cc1ccco1)Cc1cc2cc3c(cc2[nH]c1=O)OCO3 | -2.22 (inactive)
19 | O=[N+]([O-])c1cc(S(=O)(=O)/N=C(/c2ccccc2)N2CCOCC2)ccc1Cl | 1.77 (inactive)
20 | Cc1c(N=C2N=C(NC(=O)c3cccs3)c3ccccc32)c(=O)n(-c2ccccc2)n1C | 6.23 (inactive)
21 | NC(=O)CCN1CCN(CCOC2Cc3cc(Cl)ccc3Sc3ccccc32)CC1 (configuration not stated) | -4.24 (active)
22 | CCOc1ccccc1N1CC(O)=C(c2nc3ccccc3s2)C1=N | -3.91 (active)
23 | COc1ccc(Cc2nnc(NC(=O)Cc3cccs3)s2)cc1 | 3.48 (inactive)
24 | CC(NC(=O)/C(C#N)=C1\N=C(NC(=O)c2ccco2)c2ccccc21)c1ccccc1 (configuration not stated) | 3.68 (inactive)
25 | c1ccc(CSc2ccc(-c3ccccn3)nn2)cc1 | 4.07 (inactive)
26 | COc1ccc(C2C(C(=O)c3ccccc3)=C(C)Nc3nc4ccccc4n32)c(OC)c1 (configuration not stated) | 3.79 (inactive)

Row | SMILES | z-score
27 | C=CCN1C(=O)/C(=C\C=C2\N(C)c3ccccc3C2(C)C)SC1=S | 15.4 (inactive)
28 | COc1cccc(-c2nn(C)c3sc(C(=O)N4CCN(c5ccccn5)CC4)cc23)c1 | -10.4 (active)
29 | CCN(CC)CC(O)COc1ccc2c(c1)c(C(C)=O)c(C)n2-c1ccccc1 (configuration not stated) | -3.02 (active)
30 | Cc1ccc(-c2cn3nc(-c4ccccc4)c(-c4ccccc4)nc3n2)cc1 | 8.16 (inactive)
31 | CC1=C(C(=O)OCc2ccccc2)C(c2ccccc2)NC(=O)N1CCCCCC(=O)O (configuration not stated) | -5.52 (active)
32 | CC(=O)Nc1ccc(N=Cc2c(O)c(C(=O)Nc3ccccc3)cc3ccccc23)cc1 | 3.59 (inactive)
33 | CC(=O)OCC(=O)c1c[nH]c2ccccc12 | 0.26 (inactive)
34 | CCOC(=O)c1nnn(-c2nonc2N)c1-c1ccc(OCC)cc1 | 3.82 (inactive)
35 | Cc1ccc(S(=O)(=O)NC(N)=NCCc2ccc(Cl)cc2)cc1 | -4.29 (active)
36 | NC(=S)n1[nH]c(-c2ccc([N+](=O)[O-])cc2)c(N=Nc2ccc(Cl)cc2)c1=O | -5.03 (active)
37 | COc1ccc(C2C(C#N)=C(N)N(c3ncn[nH]3)C3=C2C(=O)CCC3)cc1 (configuration not stated) | 1.75 (inactive)
38 | CCC(c1nnnn1C1CCCC1)N(Cc1cccs1)Cc1cc2cc(C)ccc2[nH]c1=O (configuration not stated) | -3.35 (active)
39 | O=C(CCSc1ccc(Cl)cc1)NN=C1CCCCCC1 | 3.37 (inactive)
40 | N#Cc1c(C(F)(F)F)cc(-c2ccccc2)nc1SCc1nc(N)nc(N2CCOCC2)n1 | 15.4 (inactive)
41 | Oc1ccc(Cl)cc1C1=Nc2ccccc2N=C(c2ccco2)C1 | 4.34 (inactive)
42 | Cc1ccccc1-c1nnc(-c2ccc(Cl)cc2)o1 | 3.54 (inactive)
43 | Oc1ccc(CN2CCC(Cc3ccccc3)CC2)c2cccnc12 | -5.12 (active)
44 | Cc1cc(Nc2nn(C)c(N)c2C#N)ccc1F | 6.01 (inactive)
45 | CCOc1ccc(NS(=O)(=O)c2ccc(NS(=O)(=O)c3ccccc3)cc2)cc1 | 7.53 (inactive)
46 | O=C(O)CCCCCCCCCCCc1ccccc1 | 0.16 (inactive)
47 | Cc1cc(Cl)n2nc(C)c(-c3ccc(Cl)cc3)c2n1 | -5.26 (active)
48 | COc1ccc2nc(NC(=O)c3cccc(OCc4c(C)noc4C)c3)sc2c1 | -3.94 (active)
49 | COc1ccc(-c2cc(C(F)(F)F)nc(SCC(=O)NCCN3CCOCC3)n2)cc1OC | 0.28 (inactive)
50 | CCCN1C(=O)/C(=C/c2c(NCCCOCC)nc3c(C)cccn3c2=O)SC1=S | 5.71 (inactive)
51 | CCNC(=S)NS(=O)(=O)c1ccc(Cl)cc1 | -3.8 (active)
52 | Cc1ccc(C2C3CN(C(C)C)CC=C3C(C#N)=C(N)C2(C#N)C#N)cc1 (configuration not stated) | 10.3 (inactive)
